FBPA coupling cs: inhibits coupling enzyme system, counter-screen for aldolase hits; coupling enzyme system counterscreen, AmpLite Red fluorescence; activity change, negative = inhibition, % at 58.2 µM, hits read low; 290,000 compounds, 0.67% hits; AID 2472; in the data active = activity change below about -30%
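Compounds tested against the coupling enzymes alone at 57.5 uM final; readout was AmpLite Red fluorescence (525/598 nm) after 20 min at RT.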
Sfp inh: inhibitors of Bacillus subtilis Sfp phosphopantetheinyl transferase | Q9F4F7 | Biochemical Sfp PPTase activity, qHTS | Potency, µM, usual class: inhibitors | 310,000 compounds, 3.5% hits;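 also: the enzyme is Sfp with the accession as filed and its product quenches rhodamine fluorescence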
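After 15 min at room temperature with compound, 15 nM Sfp received 5 uM rhodamine-CoA plus 12.5 uM BHQ-2-ybbR (50 mM Hepes pH 7.6, 10 mM MgCl2). Rate came from the fluorescence difference over 30 min, ex 525/em 598 nm.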
Tau fluor counter: counter-screen for tau fibril formation inhibitors; tau K18 P301L Alexa594 fluorescence, heparin fibrillization; Potency, µM (series often up to 57.7 µM); 280,000 compounds, 0.93% hits; also: nearly all actives have a fitted effect of over 55% in size
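Human K18 P301L tau (15 uM unlabeled plus 0.24 uM Alexa 594-labeled, final) in 100 mM sodium acetate pH 7 was mixed with compound and 20 uM heparin and incubated 6 hr at 37 C.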
Tau FP inhib: inhibitors of human tau fibril formation | P10636 | K18 P301L tau heparin fibrillization, Alexa594 FP, 6 h | Potency, µM (top dose mostly 57.7 µM), usual class: inhibitors | 280,000 compounds, 0.39% hits | AID 1468; also: nearly all actives have a fitted effect of over 55% in size
Target sequence (P10636 561-689 P618L limits assumed): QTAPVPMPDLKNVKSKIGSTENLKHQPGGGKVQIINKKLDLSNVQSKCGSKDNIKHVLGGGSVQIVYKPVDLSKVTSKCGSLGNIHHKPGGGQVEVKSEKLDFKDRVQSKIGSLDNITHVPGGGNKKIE
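Human K18 P301L fragment (15 uM unlabeled plus 0.24 uM Alexa 594-labeled) in 100 mM sodium acetate pH 7 with compound, aggregation induced by 20 uM heparin for 6 hr at 37 C. ThT (30 uM) added for 1 hr, then Alexa 594 FP read.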
Tau fibril ThT: blocks human tau fibril formation measured by thioflavin T; 270,000 compounds, 2.1% hits; P10636; Potency, µM (doses to about 57.4 µM), hits mostly inhibitors; recombinant tau K18 P301L, heparin-induced fibrillization, ThT fluorescence; AID 1460; also: nearly all actives have a fitted effect of over 55% in size
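Using a mix of unlabeled (15 uM) and Alexa 594-labeled (0.24 uM) tau K18 P301L, heparin-triggered fibrillization over 6 hr at 37 C was scored by ThT fluorescence.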
Large screens that a line does not name were inactive; ! = not active in a repeat; [ ] = another dose, or the depositor's remark. Sampled rows, rich in hits. Any-hit rate of the full collection: about 5.2%. Unless noted, calls follow the shape of the dose curve; as a rule, active = well fitted curve in the direction sought with a large enough effect; inconclusive = small, poorly fitted or top-dose-only effect, or another doubt; inactive = no such curve, though single readings can be large; an effect the other way counts as inactive or inconclusive.

CCOC(=O)c1sc(NC(=O)CSc2nnc(-c3ccco3)n2CC)c(C(=O)OCC)c1C	Sfp inh 25µM, Tau fibril ThT inconclusive
COc1cc(C2Nc3cccc4cccc(c34)N2)cc(OC)c1OC(C)=O	Tau fluor counter inconclusive, Tau fibril ThT inconclusive
COc1ccc(CN2CCN(Cc3ccc(C(F)(F)F)cc3)CC2)c(OC)c1	Sfp inh 70.8µM (no result: Tau fluor counter, Tau FP inhib, Tau fibril ThT)
N#C/C(=C\c1ccc([N+](=O)[O-])o1)C(=O)Nc1ccc(F)cc1	Sfp inh 40µM, Tau fluor counter inconclusive, Tau FP inhib inconclusive, Tau fibril ThT 14µM
Oc1cc(O)cc(/C=C/c2ccc(O)c(O)c2)c1	Sfp inh 39.8µM, Tau fluor counter 11.2µM[quencher], Tau fibril ThT 7.08µM
COC(=O)c1ccccc1NC(=O)c1cc2nc(-c3ccccc3)cc(-c3ccccc3)n2n1	none (no result: FBPA coupling cs, Sfp inh)
O=C(/C=C/c1ccc(Cl)c([N+](=O)[O-])c1)Nc1ccc(N2CCCC2)c(Cl)c1	Tau fluor counter inconclusive, Tau fibril ThT 1µM
COc1ccccc1/C=C/C=N/N1CCN(Cc2ccc(Cl)cc2)CC1	Tau fibril ThT inconclusive
COCCCNC(=O)CSc1nc2nc(C)c(Cc3ccccc3Cl)c(C)n2n1	none (no result: FBPA coupling cs, Sfp inh)
COc1ccc2[nH]c3c(=O)n(Cc4ccc(C(=O)N5CCCCCC5)cc4)c(=S)[nH]c3c2c1	none
COC(=O)c1cc(C#N)c(SCc2ccccc2)nc1C	none
O=C(Nc1ccccc1)c1nnsc1S(=O)c1ccc(Cl)cc1 (stereo not drawn)	Sfp inh 7.9µM
COc1cc(NC2CCCCC2O)c2nc(-c3ccc(Cl)cc3)ccc2c1 (stereo not drawn)	FBPA coupling cs -31, Sfp inh inconclusive, Tau fluor counter inconclusive, Tau FP inhib inconclusive, Tau fibril ThT inconclusive
O=C(CSc1cccc2cccnc12)N/N=C/c1cccc(O)c1	Tau fibril ThT inconclusive
CCn1c(SCC(=O)Nc2sc3c(c2C#N)CCCC3)nnc1-c1ccco1	FBPA coupling cs -40
Cc1nn(-c2cccc(Cl)c2)c2nc(-c3ccco3)cc(C(=O)O)c12	Sfp inh 28µM, Tau fibril ThT inconclusive
Cc1ccc(N/C=C/C(=O)c2cccs2)cc1C	Sfp inh 50.1µM, Tau fibril ThT inconclusive
C[C@@H](C(=O)N[C@@H](CO)Cc1ccccc1)[C@H]1C[C@]1(C)[C@H](NC(=O)OCc1ccccc1)c1ccccc1	none
CC(C)/C=N/Nc1nc2c(c(=O)n(C)c(=O)n2C)n1C	Tau fluor counter inconclusive, Tau FP inhib inconclusive, Tau fibril ThT 28.2µM
Cn1c(=O)c2c(nc(NCc3ccccc3)n2Cc2ccc(Cl)c(Cl)c2)n(C)c1=O	Tau fluor counter inconclusive, Tau FP inhib inconclusive (no result: FBPA coupling cs, Sfp inh)
CO/N=C(/C(=O)N[C@@H]1C(=O)N2C(C(=O)O)=CCS[C@H]12)c1csc(N)n1	Sfp inh 50.1µM (no result: FBPA coupling cs, Tau fluor counter, Tau FP inhib, Tau fibril ThT)
Cc1cc(N2CCCC2)nc2ccc(NC(=S)NCCCOC(C)C)cc12	none
Cc1ccc(CNC(=O)c2sc3nc(C)cc(C)c3c2-n2cccc2)cc1	Tau FP inhib inconclusive (no result: FBPA coupling cs, Sfp inh)
CCOc1ccc(NC(=O)C(c2ccccn2)N(C(=O)CCl)c2ccc(OCC)cc2)cc1 (stereo not drawn)	Sfp inh 40µM, Tau fluor counter inconclusive, Tau FP inhib inconclusive, Tau fibril ThT 10µM
CO/N=C(/C(=O)NC1C(=O)N2C(C(=O)O)=C(CSc3nc(=O)c(O)nn3C)CSC12)c1csc(N)n1 (stereo not drawn)	Sfp inh 50.1µM!, Tau FP inhib inconclusive, Tau fibril ThT inconclusive
CCCCOC(=O)Sc1nc2ccccc2o1	Sfp inh 40µM, Tau fibril ThT inconclusive
O=C(O)c1cc(-c2ccco2)nn1-c1ccc(Cl)cc1	Sfp inh 16µM
CCCN(C(=O)Cn1ncc2c1-c1ccccc1OC2)c1cccc(C)c1	none (no result: FBPA coupling cs, Sfp inh)
Cc1cc2nc(-c3ccccc3)cc(=O)n2[nH]1	none
CCC(=Nc1ccc(N)cc1)C1=C(O)C(C(=O)OC)C(C)(C)CC1=O (stereo not drawn)	FBPA coupling cs -48, Sfp inh 45µM, Tau fluor counter inconclusive, Tau FP inhib 14µM, Tau fibril ThT 7.1µM
COc1cc(Cl)c(C)cc1NC(=O)c1ccc(CN2C(=O)CCn3nc(C)cc32)cc1	none (no result: FBPA coupling cs, Sfp inh)
CCc1c(C)sc(NC(=S)Nc2nc(C)cc(C)n2)c1C(=O)OC	none
O=c1[nH][nH]c2c(N=Cc3ccccc3O)ccc(F)c12	FBPA coupling cs -33.6, Sfp inh 7.94µM, Tau fluor counter 3.55µM[quencher], Tau FP inhib 7.94µM, Tau fibril ThT 3.55µM
O=C(c1ccc(Cl)cc1Cl)n1nnc2ccccc21	none (no result: Tau fluor counter, Tau FP inhib, Tau fibril ThT)
COc1ccc(NC(=O)C(c2ccccn2)N(C(C)=O)c2ccc(C)cc2)cc1 (stereo not drawn)	none
COc1ccc2sc(N(Cc3cccnc3)C(=O)C3COc4ccccc4O3)nc2c1 (stereo not drawn)	Tau FP inhib inconclusive (no result: FBPA coupling cs, Sfp inh)
NS(=O)(=O)c1ccc(N=Nc2c(-c3ccccc3)[nH]n(-c3nc(-c4ccccc4)cs3)c2=O)cc1	Tau fluor counter 8.9µM[quencher], Tau FP inhib inconclusive, Tau fibril ThT 1.8µM

High-throughput results as filed in PubChem BioAssay.
